Active and inactive are the calls of the source. How the source made its calls: active means hit-call score of the fitted dose curve at least 0.9, where 1 is the maximum; inactive means score below 0.9.
Columns and labels:
[1] = ATG_DR4_LXR_CIS: Attagene CIS-FACTORIAL HepG2 Assay for human Liver X Receptor (LXR), DR4 submotif (AID 2282929); conditions: HepG2 Attagene DR4 cis-reporter, mRNA transcription; AC50: actives raise or lower the signal unless noted; outcome: actives raise or lower the signal unless noted
Method in brief: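 Cells were transfected with multiple reporter transcription units, exposed to chemicals for 24 hours, then lysed for RNA. Reporter mRNA induction was measured by RT-PCR with capillary electrophoresis detection and fitted in both directions relative to DMSO.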

[2] = biological target: Aryl hydrocarbon receptor (Homo sapiens) (UniProt P35869); assay: ATG_Ahr_CIS: Attagene CIS-FACTORIAL HepG2 Assay for human Aryl Hydrocarbon Receptor (Ahr) (AID 2282930); conditions: HepG2 AhR cis-factorial reporter transcription; actives raise or lower the signal
Sequence of Aryl hydrocarbon receptor (Homo sapiens) (P35869 whole entry, looked up): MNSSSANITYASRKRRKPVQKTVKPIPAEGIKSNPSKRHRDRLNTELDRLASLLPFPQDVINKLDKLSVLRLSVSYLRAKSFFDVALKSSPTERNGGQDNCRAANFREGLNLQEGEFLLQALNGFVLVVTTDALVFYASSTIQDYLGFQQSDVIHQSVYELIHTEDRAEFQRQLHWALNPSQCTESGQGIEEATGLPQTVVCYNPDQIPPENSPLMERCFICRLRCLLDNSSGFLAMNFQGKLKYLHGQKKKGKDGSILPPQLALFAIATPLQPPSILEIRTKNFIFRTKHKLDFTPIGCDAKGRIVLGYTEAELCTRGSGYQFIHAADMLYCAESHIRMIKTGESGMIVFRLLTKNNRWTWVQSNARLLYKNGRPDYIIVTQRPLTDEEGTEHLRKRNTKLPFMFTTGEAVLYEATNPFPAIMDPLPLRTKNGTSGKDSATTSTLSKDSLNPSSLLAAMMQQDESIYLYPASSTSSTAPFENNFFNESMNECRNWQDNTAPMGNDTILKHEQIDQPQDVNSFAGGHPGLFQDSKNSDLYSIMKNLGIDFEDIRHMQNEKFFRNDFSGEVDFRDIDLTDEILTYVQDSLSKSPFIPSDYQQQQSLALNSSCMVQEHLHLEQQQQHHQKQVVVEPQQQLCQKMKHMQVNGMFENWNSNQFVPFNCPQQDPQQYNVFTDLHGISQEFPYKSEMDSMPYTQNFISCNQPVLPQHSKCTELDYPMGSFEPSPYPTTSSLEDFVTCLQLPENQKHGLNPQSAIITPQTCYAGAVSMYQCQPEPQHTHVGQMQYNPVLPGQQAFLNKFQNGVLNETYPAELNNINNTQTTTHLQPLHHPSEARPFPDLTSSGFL
Method in brief: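 HepG2 cells transiently transfected with cis-element-driven multiplexed reporter units; endogenous AhR activity read as reporter mRNA 24 h after dosing, via RT-PCR, 6-FAM labelling, HpaI digestion and capillary electrophoresis. Bidirectional fit relative to DMSO.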

[3] = ATG_AP_1_CIS: Attagene CIS-FACTORIAL HepG2 Assay for human Activator Protein 1 (AP-1) (AID 2282931); conditions: HepG2 Attagene cis-factorial AP-1 reporter mRNA; actives raise or lower the signal
Method in brief: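 Endogenous transcription-factor activity in human HepG2 liver cells is read through a cis-promoter reporter transcript, sampled 24 h after dosing. Detection uses RT-PCR with capillary electrophoresis; values come from bidirectional fitting relative to DMSO.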

[4] = ATG_AP_2_CIS: Attagene CIS-FACTORIAL HepG2 Assay for human Activator Protein 2 (AP-2) (AID 2282932); conditions: HepG2 AP-2 cis-reporter, Attagene transcription factor profiling; AC50: actives raise or lower the signal unless noted; outcome: actives raise or lower the signal unless noted
Method in brief: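 Read-out: fluorescent reporter mRNA via RT-PCR and capillary electrophoresis, 24 h post-dose in transiently transfected HepG2. Endogenous factors drive cis-promoter reporters; gain or loss of signal fitted bidirectionally against DMSO.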

[5] = ATG_BRE_CIS: Attagene CIS-FACTORIAL HepG2 Assay for human Bone Morphogenetic Protein (BMP) Response Element (BRE) (AID 2282933); conditions: HepG2 BMP response element reporter, Attagene transcription factor profiling; actives raise or lower the signal
Method in brief: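 Fluorescence-labelled reporter cDNA fragments, separated by capillary electrophoresis, gave the signal for this component of a 52-readout multiplex. HepG2 cells were transfected, exposed to chemicals for 24 h, and compared with DMSO using bidirectional fitting.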

[6] = biological target: Retinoic acid receptor alpha (Homo sapiens) (UniProt P10276); assay: ATG_DR5_RAR_CIS: Attagene CIS-FACTORIAL HepG2 Assay for human Retinoic Acid Receptor Alpha (RARE), DR5 submotif (AID 2282934); conditions: HepG2 Attagene cis-factorial RARE DR5 reporter, mRNA; actives raise or lower the signal;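 on AC50: reporter responds to endogenous RAR alpha beta and gamma in HepG2 not RARA alone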
Sequence of Retinoic acid receptor alpha (Homo sapiens) (P10276 whole entry, looked up): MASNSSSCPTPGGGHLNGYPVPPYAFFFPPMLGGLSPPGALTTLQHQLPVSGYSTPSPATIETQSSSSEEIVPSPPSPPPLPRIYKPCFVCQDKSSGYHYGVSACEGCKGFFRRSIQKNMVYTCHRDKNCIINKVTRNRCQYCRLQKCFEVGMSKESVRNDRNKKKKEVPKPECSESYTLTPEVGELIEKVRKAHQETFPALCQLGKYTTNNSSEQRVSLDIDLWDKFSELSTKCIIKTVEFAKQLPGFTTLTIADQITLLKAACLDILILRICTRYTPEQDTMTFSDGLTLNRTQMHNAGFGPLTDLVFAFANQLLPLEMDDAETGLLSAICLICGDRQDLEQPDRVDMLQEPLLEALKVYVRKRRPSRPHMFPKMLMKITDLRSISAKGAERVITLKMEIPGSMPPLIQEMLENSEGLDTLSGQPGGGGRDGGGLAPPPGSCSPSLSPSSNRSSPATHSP
Method in brief: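 HepG2 cells transiently transfected with multiplexed reporter units; DR5 cis-element drives reporter through endogenous transcription factors. After 24 h dosing, reporter mRNA quantified by RT-PCR, fluorescent labeling, HpaI digestion and capillary electrophoresis; bidirectional fitting versus DMSO.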

[7] = biological target: Transcription factor E2F1 (Homo sapiens) (UniProt Q01094); assay: ATG_E2F_CIS: Attagene CIS-FACTORIAL HepG2 Assay for human E2F Transcription Factor 1 (AID 2282935); conditions: HepG2 Attagene cis-reporter, E2F reporter RNA transcripts; actives raise or lower the signal
Sequence of Transcription factor E2F1 (Homo sapiens) (Q01094 whole entry, looked up): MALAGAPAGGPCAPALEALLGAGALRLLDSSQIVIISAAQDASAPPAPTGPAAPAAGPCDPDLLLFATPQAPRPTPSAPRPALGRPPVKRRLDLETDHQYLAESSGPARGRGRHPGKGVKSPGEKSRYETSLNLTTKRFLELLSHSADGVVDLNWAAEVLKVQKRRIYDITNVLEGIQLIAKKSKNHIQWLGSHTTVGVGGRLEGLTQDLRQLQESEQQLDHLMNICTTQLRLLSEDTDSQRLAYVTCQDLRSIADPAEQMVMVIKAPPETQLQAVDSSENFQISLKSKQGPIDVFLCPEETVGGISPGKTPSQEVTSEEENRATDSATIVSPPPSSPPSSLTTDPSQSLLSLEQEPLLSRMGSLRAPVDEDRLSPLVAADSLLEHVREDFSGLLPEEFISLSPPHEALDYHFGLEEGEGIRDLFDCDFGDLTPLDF
Method in brief: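 Transient MRTU transfection of HepG2; 24 h compound exposure; RNA → oligo(dT) RT → PCR → FAM label → HpaI cut → CE fluorescence. Gain/loss of signal fit against DMSO.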

[8] = ATG_E_Box_CIS: Attagene CIS-FACTORIAL HepG2 Assay for human Enhancer Box (E-box) (AID 2282936); conditions: HepG2 E-box cis-reporter transcription, actives raise or lower the signal
Method in brief: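 Transiently transfected HepG2, endogenous TF-driven reporters, 24 h dosing. Readout: RT-PCR plus capillary electrophoresis of fluorescent reporter fragments. Gain or loss of signal fitted bidirectionally against DMSO baseline.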

[9] = ATG_M_61_CIS: Attagene CIS-FACTORIAL HepG2 Assay for M61 Transcription Factor (Internal Marker) (AID 2282937); conditions: HepG2 Attagene CIS-FACTORIAL M61 internal marker reporter; actives raise or lower the signal
Method in brief: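 Cells were transfected with reporter units under cis-regulatory promoters, treated with chemicals for 24 h, then lysed for RNA. Reporter transcripts were quantified by RT-PCR and capillary electrophoresis, and activity was fitted bidirectionally against DMSO.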

[10] = ATG_EGR_CIS: Attagene CIS-FACTORIAL HepG2 Assay for human Early Growth Response 1 (EGR1) (AID 2282938); conditions: HepG2 Attagene CIS-FACTORIAL EGR reporter mRNA; actives raise or lower the signal
Method in brief: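 Endogenous TF activity in HepG2 liver cells was gauged through cis-promoter reporter constructs transiently transfected. After 24 h dosing, reporter mRNA was quantified by RT-PCR and capillary electrophoresis, and curves fitted in both directions versus DMSO.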

[11] = ATG_ERE_CIS: Attagene CIS-FACTORIAL HepG2 Assay for Estrogen Response Element (ERE) (AID 2282940); conditions: HepG2 ERE cis-reporter, Attagene RNA transcript; actives raise or lower the signal
Method in brief: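 After a 24 h chemical treatment, RNA from reporter-transfected HepG2 cells is reverse-transcribed, PCR-amplified and fluorescently labelled. Fragments separated by capillary electrophoresis give reporter signal; DMSO serves as negative control.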

[12] = ATG_Ets_CIS: Attagene CIS-FACTORIAL HepG2 Assay for human Erythroblast Transformation Specific (ETS) (AID 2282941); conditions: HepG2 ETS cis-reporter transcription; AC50: actives raise or lower the signal unless noted; outcome: actives raise or lower the signal unless noted
Method in brief: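 RT-PCR/capillary electrophoresis fluorescence read-out of reporter mRNA; HepG2 transient multi-reporter transfection; 24 h compound exposure; gain or loss of signal fitted bidirectionally relative to DMSO.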

[13] = biological target: Hepatocyte nuclear factor 3-beta (Homo sapiens) (UniProt Q9Y261); assay: ATG_FoxA2_CIS: Attagene CIS-FACTORIAL HepG2 Assay for human Forkhead box A2 (FOXA2) (AID 2282942); conditions: HepG2 cis-reporter transcription factor activity, 24 h; actives raise or lower the signal
Sequence of Hepatocyte nuclear factor 3-beta (Homo sapiens) (Q9Y261 whole entry, looked up): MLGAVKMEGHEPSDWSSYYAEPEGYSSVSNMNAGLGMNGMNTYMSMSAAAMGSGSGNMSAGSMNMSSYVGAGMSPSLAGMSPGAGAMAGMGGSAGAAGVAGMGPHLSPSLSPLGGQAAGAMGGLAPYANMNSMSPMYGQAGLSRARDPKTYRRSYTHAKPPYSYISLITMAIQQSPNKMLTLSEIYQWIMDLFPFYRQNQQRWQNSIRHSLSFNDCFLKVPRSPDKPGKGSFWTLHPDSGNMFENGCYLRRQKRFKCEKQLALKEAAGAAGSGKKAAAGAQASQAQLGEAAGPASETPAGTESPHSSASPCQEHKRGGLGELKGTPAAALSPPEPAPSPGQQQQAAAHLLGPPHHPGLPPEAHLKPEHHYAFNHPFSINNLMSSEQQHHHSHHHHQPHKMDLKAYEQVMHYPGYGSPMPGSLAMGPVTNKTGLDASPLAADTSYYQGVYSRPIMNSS
Method in brief: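 Endogenous transcription factor activity was read in HepG2 cells carrying transiently transfected cis-promoter reporter units. After 24 h dosing, reporter mRNA was quantified by RT-PCR and capillary electrophoresis, and values fitted bidirectionally versus DMSO.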

[14] = ATG_FoxO_CIS: Attagene CIS-FACTORIAL HepG2 Assay for human Forkhead box O (FoxO) (AID 2282943); conditions: HepG2 Attagene cis-reporter, FoxO element, mRNA; actives raise or lower the signal
Method in brief: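 HepG2 cells transiently transfected with cis-element-driven reporter units report endogenous FoxO activity. After 24 h chemical exposure, reporter mRNA quantified by RT-PCR, fluorescent labeling, HpaI digestion and capillary electrophoresis; bidirectional fit versus DMSO.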

[15] = ATG_GLI_CIS: Attagene CIS-FACTORIAL HepG2 Assay for human Zinc Finger Protein GLI1 (AID 2282945); conditions: HepG2, Attagene cis-factorial reporter mRNA, GLI element; actives raise or lower the signal
Method in brief: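 Transiently transfected HepG2 cells report endogenous transcription factor activity via cis-element-driven reporter units. After 24 h compound exposure, reporter mRNA was measured by RT-PCR with capillary electrophoresis; bidirectional fitting against DMSO baseline.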

[16] = biological target: Bile acid receptor (Homo sapiens) (UniProt Q96RI1); assay: ATG_IR1_CIS: Attagene CIS-FACTORIAL HepG2 Assay for human Nuclear Receptor Subfamily 1 Group H Member 4 (NR1H4), IR1 submotif (AID 2282946); conditions: IR1 reporter transcription, actives raise or lower the signal
Sequence of Bile acid receptor (Homo sapiens) (Q96RI1 whole entry, looked up): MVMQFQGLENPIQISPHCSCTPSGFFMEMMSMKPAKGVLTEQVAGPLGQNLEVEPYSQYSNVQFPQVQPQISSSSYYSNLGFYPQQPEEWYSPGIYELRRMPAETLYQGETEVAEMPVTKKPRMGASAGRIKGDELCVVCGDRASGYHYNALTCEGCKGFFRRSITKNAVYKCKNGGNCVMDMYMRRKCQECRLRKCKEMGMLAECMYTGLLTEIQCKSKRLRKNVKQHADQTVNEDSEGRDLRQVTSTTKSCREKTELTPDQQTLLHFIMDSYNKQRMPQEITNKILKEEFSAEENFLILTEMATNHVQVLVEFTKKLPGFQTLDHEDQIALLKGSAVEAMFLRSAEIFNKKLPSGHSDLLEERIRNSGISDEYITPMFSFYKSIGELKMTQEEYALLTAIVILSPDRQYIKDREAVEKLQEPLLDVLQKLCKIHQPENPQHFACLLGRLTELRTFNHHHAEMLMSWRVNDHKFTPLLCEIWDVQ
Method in brief: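 Fluorescence of capillary-separated, HpaI-digested RT-PCR reporter products gave IR1-element mRNA induction in HepG2 cells 24 h after dosing. Endogenous transcription factors drove the cis-regulated reporters; activity was fitted bidirectionally against DMSO.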

[17] = ATG_GRE_CIS: Attagene CIS-FACTORIAL HepG2 Assay for human Glucocorticoid Response Elements (GRE) (AID 2282947); conditions: HepG2 GRE cis-reporter, Attagene multiplex mRNA; AC50: actives raise or lower the signal unless noted; outcome: actives raise or lower the signal unless noted
Method in brief: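 Read-out: fluorescent reporter-transcript fragments separated by capillary electrophoresis after RT-PCR. Transiently transfected HepG2 cells carrying cis-element-driven reporter units were dosed for 24 h; gain or loss of signal fitted against DMSO control.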

[18] = ATG_ISRE_CIS: Attagene CIS-FACTORIAL HepG2 Assay for human Interferon Regulatory Factor 1 (IRF1) binding to an Interferon-Stimulated Response Element (ISRE) (AID 2282948); conditions: HepG2 ISRE cis-reporter (Attagene), mRNA transcription readout; actives raise or lower the signal
Method in brief: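 Read-out: fluorescent RT-PCR products resolved by capillary electrophoresis, reporting endogenous transcription factor activity via ISRE-driven reporter mRNA in transfected HepG2 cells dosed for 24 h; gain or loss fitted relative to DMSO.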

[19] = ATG_M_19_CIS: Attagene CIS-FACTORIAL HepG2 Assay for M19 Transcription Factor (Internal Marker) (AID 2282939); conditions: HepG2 Attagene CIS-FACTORIAL M19 internal marker reporter; actives raise or lower the signal
Method in brief: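 HepG2, MRTU transient transfection, 24 h dosing. Total RNA → RT-PCR → 6-FAM primer extension → HpaI digest → CE fluorescence. Bidirectional curve fit, DMSO negative control.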

[20] = ATG_GATA_CIS: Attagene CIS-FACTORIAL HepG2 Assay for human GATA Binding Protein (AID 2282944); conditions: HepG2 GATA cis-element reporter, Attagene multiplex mRNA; actives raise or lower the signal
Method in brief: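 Cells: HepG2, transiently transfected with cis-regulated reporter transcription units. Exposure: 24 h. Detection: RT-PCR plus capillary electrophoresis of FAM-labeled fragments. Analysis: bidirectional, DMSO as baseline.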

Measured: AC50

C=CC(=O)OCCC(F)(F)C(F)(F)C(F)(F)C(F)(F)C(F)(F)C(F)(F)F
active: [11] 30.9 µM
not listed: [19] | [20]
inactive: all other assays above

CCCCCc1ccc(O)cc1
active: [1] 33 µM | [2] 15 µM | [11] 2.4 µM
not listed: [20]
inactive: all other assays above

CC(C)(O)C(=O)c1ccccc1
not listed: [13]
inactive: all other assays above

CCCCCCCCCCCCCCCC(=O)OC
not listed: [13] | [20]
inactive: all other assays above

COc1ccccc1NC(=O)c1cc2ccccc2cc1O
active: [1] 41.9 µM | [2] 0.0553 µM | [5] 26.1 µM | [8] 26.7 µM | [10] 52.9 µM | [12] 46.5 µM | [14] 100 µM | [15] 60.7 µM | [16] 68.8 µM | [17] 100 µM | [18] 82.7 µM
inactive: [3] | [4] | [6] | [7] | [9] | [19] | [11] | [13]

O=C(O)CCC(F)(F)C(F)(F)C(F)(F)C(F)(F)C(F)(F)C(F)(F)F
active: [1] 100 µM | [6] 51 µM
not listed: [20]
inactive: all other assays above

O=C(Nc1cccc([N+](=O)[O-])c1)c1cc2ccccc2cc1O
active: [2] 0.411 µM | [3] 2.31 µM | [5] 1.17 µM | [7] 2.35 µM | [11] 3.32 µM
not listed: [13]
inactive: all other assays above

Cc1ccc(N=Nc2c(O)ccc3ccccc23)c(C)c1
active: [2] 0.36 µM | [3] 5.87 µM | [11] 5.07 µM
not listed: [17]
inactive: all other assays above

Nc1ccc(O)c(C(=O)O)c1
active: [11] 12.3 µM
not listed: [17]
inactive: all other assays above

CCCCCCOC(=O)c1ccc(O)cc1
active: [1] 41.8 µM | [3] 50.4 µM | [4] 54.9 µM | [8] 51.6 µM | [10] 52.2 µM | [11] 8.86 µM | [12] 54.1 µM | [15] 60.3 µM | [16] 47.5 µM
not listed: [19]
inactive: all other assays above

CCO[Si](CCC1CCC2OC2C1)(OCC)OCC (centres undefined)
not listed: [19]
inactive: all other assays above

NCc1cccc(CN)c1
not listed: [17] | [19]
inactive: all other assays above

CCC1CO1 (centres undefined)
not listed: [11]
inactive: all other assays above

From PubChem BioAssay (EPA / NIEHS)
